From the supplement of paper PMC8699584 come the findings set out here.

SMILES strings stand for the structures. Where a name gives a salt, the structure may show the parent alone. ± gives the standard deviation of the averaged measurements.

In one assay the test system is Molm13. Description: cell viability relative to DMSO control (bortezomib = 0%); higher = less growth inhibition. To be noted: 10 nM; 72 h. The method, boiled down: (§1)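 Cell viability was assessed by CellTiter-Glo luminescence. Acute myeloid leukemia cells were seeded at 1000 cells per well in 50 µL on a 384-well library of 679 compounds at a single 10 nM dose for 72 h. Per-plate linear regression set DMSO-treated cells at 100% and positive-control-treated cells at 0%.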

Another assay deals with Mv4-11. Described as above. To be noted: 10 nM; 72 h. The method, boiled down:
as §1

Usually cell viability stands for a read-out of living cells in per cent, often relative to untreated cells.

For `CNc1nc(Nc2cnn([C@H]3CCN(C4COC4)C[C@@H]3F)c2Cl)ncc1C(F)(F)F`, the values for the cell viability in the assay with Molm13 and in the assay on Mv4-11 were 99.6 ± 15% and 106 ± 2.4%, respectively.

As to `COc1cc2ncnc(Nc3ccc(Cl)cc3F)c2cc1OC`, the cell viability with Molm13 was 108 ± 8.2%; with Mv4-11 it was 102 ± 6.2%.

With `O=c1ncn2nc(Sc3ccc(F)cc3F)ccc2c1-c1c(Cl)cccc1Cl`, the values for the cell viability in the assay on Molm13 and in the assay on Mv4-11 were 89.6 ± 1.7% and 108 ± 6.4%, respectively.

Consider `COc1cc2ncnc(Nc3ccc(F)c(Cl)c3)c2cc1OCCCN1CCOCC1` [Gefitinib], for which the cell viability came out at 114.4 ± 0.96% in the assay on Molm13 and 120 ± 1.4% with Mv4-11.

With `COc1cc2ncnc(Nc3ccc(O)cc3)c2cc1OC`, the cell viability with Molm13 worked out at 116 ± 5%; in the assay on Mv4-11 it was 102 ± 7.1%.

Consider `Cn1cc(C2=C(c3cn(CCCSC(=N)N)c4ccccc34)C(=O)NC2=O)c2ccccc21` [Bisindolylmaleimide IX (mesylate)], for which the cell viability with Molm13 was 99.3 ± 4.7%; with Mv4-11 it was 104 ± 12%.

For `Oc1ccc2c(c1)OCO2` [Sesamol], the cell viability in the assay with Molm13 worked out at 103 ± 1.4%; in the assay with Mv4-11, 113.6 ± 0.84%.

For the compound `Cn1cc(C2=C(c3cn(CCCN)c4ccccc34)C(=O)NC2=O)c2ccccc21` [Bisindolylmaleimide VIII (acetate)], the results for the cell viability in the assay with Molm13 and with Mv4-11 were 111 ± 18% and 119 ± 26%, respectively.

On to `CN1CCC(CNc2ccc3ncc(-c4cccc(OC(F)(F)F)c4)n3n2)CC1` [SGI-1776 free base], for which the cell viability in the assay with Molm13 turned out to be 92.3 ± 5.5%; in the assay on Mv4-11 it was 97.7 ± 14%.

Regarding `NCCNS(=O)(=O)c1cccc2cnccc12` [H-9 (hydrochloride)], the cell viability with Molm13 was found to be 114 ± 24%; with Mv4-11 it was 111 ± 4.7%.

On to `Cc1ccc(NC(=O)c2ccc(CN3CCN(C)CC3)cc2)cc1Nc1nccc(-c2cccnc2)n1` [Imatinib Mesylate (STI571)], for which the cell viability was 105 ± 13% with Molm13 and 106 ± 7.4% in the assay with Mv4-11.

Take `COc1ccc(-n2c(SCC#N)nc3sc4c(c3c2=O)CCCC4)cc1` [Necrostatin-5]: the cell viability with Molm13 amounted to 102 ± 3.9%; in the assay on Mv4-11, 103 ± 3%.

In the case of `NC(=O)Nc1cc(-c2ccc(CN3CCOCC3)cc2)sc1C(N)=O`, the results for the cell viability in the assay with Molm13 and in the assay with Mv4-11 were 108 ± 30% and 113 ± 6.3%, respectively.

In the case of `O=C(Nc1cc(C(F)(F)F)ccc1N1CCCCC1)c1ccncc1`, the cell viability was 99.5 ± 9.8% in the assay with Molm13 and 129 ± 17% in the assay with Mv4-11.

Take `CCCC(CCC)C(=O)O` [Valproic Acid (sodium salt)]: the cell viability amounted to 100 ± 10% in the assay with Molm13 and 104 ± 10% in the assay on Mv4-11.

For `CN(C)CCN(Cc1ccc(Cl)cc1)c1ccccn1` [Chloropyramine hydrochloride], the cell viability in the assay on Molm13 is 105 ± 27%; in the assay with Mv4-11, 107 ± 12%.

`COc1ccc(-c2cc(=O)c3c(O)cc(O)cc3o2)cc1O` [Diosmetin]: the cell viability amounted to 93.4 ± 11% in the assay with Molm13 and 96.8 ± 6.3% in the assay on Mv4-11.

As to `CNC(=O)c1ccc(-c2cnc3ncc(Cc4ccc5ncccc5c4)n3n2)cc1F`, the results for the cell viability in the assay with Molm13 and with Mv4-11 were 109 ± 3.6% and 108 ± 6.8%, respectively.

For `CN(C)S(=O)(=O)c1ccc2c(c1)/C(=C/c1cc3c([nH]1)CCCC3)C(=O)N2`, the cell viability in the assay on Molm13 was found to be 113 ± 3.4%; with Mv4-11, 109 ± 1.4%.

For `N#Cc1c(O)c2c(-c3ccc(-c4ccccc4O)cc3)csc2[nH]c1=O`, the cell viability was found to be 111 ± 27% in the assay on Molm13 and 93.9 ± 14% in the assay with Mv4-11.

Take `CC(C)c1ccc2c(c1)CC[C@@H]1[C@@](C)(CN)CCC[C@@]21C` [Leelamine (hydrochloride)]: the results for the cell viability with Molm13 and in the assay with Mv4-11 were 101.6 ± 0.018% and 96.46 ± 0.32%, respectively.

Take `CC[C@H](Nc1ncnc2[nH]cnc12)c1nc2cccc(F)c2c(=O)n1-c1ccccc1` [CAL-101 (Idelalisib, GS-1101)]: the results for the cell viability in the assay with Molm13 and in the assay on Mv4-11 were 93.7 ± 22% and 105 ± 6.2%, respectively.

As for `CN1CCN(c2nc(C3=C(c4c[nH]c5ccccc45)C(=O)NC3=O)c3ccccc3n2)CC1` [Sotrastaurin], the cell viability in the assay on Molm13 is 99 ± 21%; in the assay with Mv4-11 it was 109 ± 11%.

On to `Cc1ccc(NC(=O)c2ccc(CN3CCN(C)CC3)cc2)cc1Nc1nccc(-c2cccnc2)n1` [Imatinib (STI571)], for which the cell viability in the assay with Molm13 was determined as 97.6 ± 9.5%; in the assay on Mv4-11, 97.2 ± 9.2%.

For `O=C1NC(=O)C(c2ccccc2[N+](=O)[O-])=C1Nc1ccc(O)c(Cl)c1`, the figures for the cell viability in the assay with Molm13 and with Mv4-11 were 110 ± 9.4% and 120 ± 9.7%, respectively.

As for `CC1(COc2ccc3c(c2)ncn3-c2ccc3cccc(N4CCC(N)CC4)c3n2)COC1` [Crenolanib], the cell viability came out at 14.9 ± 3.8% with Molm13 and 18.2 ± 5.8% in the assay with Mv4-11.

In the case of `CC1(C)OC(=O)C=C[C@]2(C)[C@H]3CC[C@@]4(C)[C@H](c5ccoc5)OC(=O)[C@H]5O[C@]54[C@]3(C)C(=O)C[C@@H]12` [Obacunone], the cell viability was found to be 108 ± 7.3% with Molm13 and 109 ± 19% in the assay on Mv4-11.

`CO[C@@H](C(=O)N1Cc2[nH]nc(NC(=O)c3ccc(N4CCN(C)CC4)cc3)c2C1)c1ccccc1`: the results for the cell viability in the assay with Molm13 and in the assay with Mv4-11 were 95.2 ± 34% and 100 ± 3.8%, respectively.

Take `O=S(=O)(c1cccc2cnccc12)N1CCCNCC1` [Fasudil]: the cell viability in the assay on Molm13 came to 109 ± 12%; with Mv4-11, 104 ± 9.1%.

In the case of `C=C1C[C@@]2(O)O[C@@]3(C[C@H]2C(C)C)[C@@H](C)CC[C@@H]13` [Curcumol], the cell viability came out at 99 ± 9.7% with Molm13 and 97.2 ± 4.6% in the assay on Mv4-11.

Regarding `CCN(CC)CCNC(=O)c1c(C)[nH]c(/C=C2\C(=O)Nc3ccc(F)cc32)c1C` [Sunitinib], the cell viability with Molm13 was 111 ± 26%; with Mv4-11 it was 117 ± 4.9%.

As for `CS(=O)(=O)N1CCc2c(-c3cnc(N)nc3)nc(N3CCOCC3)nc21`, the values for the cell viability in the assay on Molm13 and with Mv4-11 were 119.7 ± 0.72% and 126 ± 9.7%, respectively.

For `Nc1ccn([C@@H]2O[C@H](CO)[C@@H](O)C2(F)F)c(=O)n1` [Gemcitabine], the cell viability is -0.99 ± 5.6% in the assay on Molm13 and -5.76 ± 18% with Mv4-11.

For the compound `O=c1cc(-c2ccc(O)cc2)oc2cc(O)cc(O)c12` [Apigenin], the cell viability in the assay with Molm13 was found to be 86.9 ± 19%; in the assay with Mv4-11 it was 95.3 ± 2.3%.

Regarding `C[C@@H]1O[C@@H](Oc2cc(O)c3c(=O)c(O[C@@H]4O[C@@H](C)[C@H](O)[C@@H](O)[C@H]4O)c(-c4ccc(O)cc4)oc3c2)[C@H](O)[C@H](O)[C@H]1O` [Kaempferitrin], the cell viability was 114 ± 10% in the assay with Molm13 and 105 ± 3.1% with Mv4-11.
